{"source": "the supplement of paper PMC8728848", "test_in_all_cases": "glycan array binding signal (z-score within array); higher = stronger binding", "conditions_in_all_cases": "glycan notation: IUPAC condensed, linker removed", "key": {"[1]": {"biological_target": "Gal6S(b1-4)GlcNAc6S", "outline": "(§1)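 The Consortium for Functional Glycomics database supplied 3228 glycan arrays, of which those lacking an available protein sequence were dropped. The binding signal, a within-array Z-score, was averaged across arrays of the same protein sequence and across linkers. Negative scores can be read as non-binding.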"}, "[2]": {"biological_target": "GalNAc(a1-3)GalNAc(b1-3)Gal(a1-4)Gal(b1-4)Glc", "outline": "as §1"}, "[3]": {"biological_target": "GalNAc(b1-4)GlcNAc", "outline": "as §1"}, "[4]": {"biological_target": "Glc(a1-6)Glc(a1-6)Glc(a1-6)Glc", "outline": "as §1"}, "[5]": {"biological_target": "GlcNAc(b1-2)[GlcNAc(b1-4)]Man(a1-3)[GlcNAc(b1-2)Man(a1-6)]Man(b1-4)GlcNAc(b1-4)GlcNAc", "outline": "as §1"}, "[6]": {"biological_target": "GlcNAc(b1-3)Gal(b1-4)GlcNAc(b1-2)Man(a1-3)[GlcNAc(b1-3)Gal(b1-4)GlcNAc(b1-2)Man(a1-6)]Man(b1-4)GlcNAc(b1-4)[Fuc(a1-6)]GlcNAc", "outline": "as §1"}, "[7]": {"biological_target": "GlcNAc(b1-3)Gal(b1-4)GlcNAc(b1-3)Gal(b1-4)GlcNAc(b1-2)Man(a1-3)[GlcNAc(b1-3)Gal(b1-4)GlcNAc(b1-3)Gal(b1-4)GlcNAc(b1-2)Man(a1-6)]Man(b1-4)GlcNAc(b1-4)[Fuc(a1-6)]GlcNAc", "outline": "as §1"}, "[8]": {"biological_target": "GlcNAc(b1-3)Gal(b1-4)GlcNAc(b1-3)Gal(b1-4)GlcNAc(b1-2)[GlcNAc(b1-3)Gal(b1-4)GlcNAc(b1-3)Gal(b1-4)GlcNAc(b1-6)]Man(a1-6)[GlcNAc(b1-3)Gal(b1-4)GlcNAc(b1-3)Gal(b1-4)GlcNAc(b1-2)Man(a1-3)]Man(b1-4)GlcNAc(b1-4)[Fuc(a1-6)]GlcNAc", "outline": "as §1"}, "[9]": {"biological_target": "GlcNAc(b1-3)GalNAc", "outline": "as §1"}, "[10]": {"biological_target": "Kdn(a2-3)Gal(b1-4)Glc", "outline": "as §1"}, "[11]": {"biological_target": "Man(a1-2)Man(a1-3)[Man(a1-2)Man(a1-6)]Man(a1-6)[Man(a1-2)Man(a1-2)Man(a1-3)]Man", "outline": "as §1"}, "[12]": {"biological_target": "Man(a1-3)[Man(a1-6)]Man(a1-6)[Man(a1-2)Man(a1-3)]Man(b1-4)GlcNAc(b1-4)GlcNAc", "outline": "as §1"}, "[13]": {"biological_target": "Man(a1-3)[Man(a1-6)]Man(a1-6)[Man(a1-3)]Man", "outline": "as §1"}, "[14]": {"biological_target": "Neu5Ac(a2-3)Gal(b1-3)GalNAc(b1-4)[Neu5Ac(a2-3)]Gal(b1-4)Glc", "outline": "as §1"}, "[15]": {"biological_target": "Neu5Ac(a2-3)Gal(b1-3)GalNAc6S", "outline": "as §1"}, "[16]": {"biological_target": "Neu5Ac(a2-3)Gal(b1-3)[Fuc(a1-4)]GlcNAc", "outline": "as §1"}, "[17]": {"biological_target": "Neu5Ac(a2-3)Gal(b1-4)GlcNAc(b1-2)Man(a1-3)[Neu5Ac(a2-3)Gal(b1-4)GlcNAc(b1-2)Man(a1-6)]Man(b1-4)GlcNAc(b1-4)GlcNAc", "outline": "as §1"}, "[18]": {"biological_target": "Neu5Ac(a2-3)Gal(b1-4)GlcNAc(b1-2)[Neu5Ac(a2-3)Gal(b1-4)GlcNAc(b1-4)]Man(a1-3)[GlcNAc(b1-4)][Neu5Ac(a2-3)Gal(b1-4)GlcNAc(b1-4)Man(a1-6)]Man(b1-4)GlcNAc(b1-4)GlcNAc", "outline": "as §1"}, "[19]": {"biological_target": "Neu5Ac(a2-3)Gal(b1-4)[Fuc(a1-3)]GlcNAc(b1-3)Gal(b1-4)GlcNAc", "outline": "as §1"}, "[20]": {"biological_target": "Neu5Ac(a2-3)[GalNAc(b1-4)]Gal(b1-4)GlcNAc", "outline": "as §1"}, "[21]": {"biological_target": "Neu5Ac(a2-6)Gal(b1-4)GlcNAc(b1-6)[Gal(b1-3)GlcNAc(b1-3)]Gal(b1-4)Glc", "outline": "as §1"}, "[22]": {"biological_target": "Neu5Ac(a2-8)Neu5Ac(a2-3)[GalNAc(b1-4)]Gal(b1-4)Glc", "outline": "as §1"}, "[23]": {"biological_target": "Neu5Ac9Ac(a2-3)Gal(b1-4)GlcNAc", "outline": "as §1"}, "[24]": {"biological_target": "Neu5Ac9Ac(a2-6)Gal(b1-4)GlcNAc", "outline": "as §1"}, "[25]": {"biological_target": "Neu5Gc(a2-3)Gal(b1-4)GlcNAc", "outline": "as §1"}, "[26]": {"biological_target": "Neu5Gc(a2-8)Neu5Gc(a2-3)Gal(b1-4)GlcNAc", "outline": "as §1"}, "[27]": {"biological_target": "Neu5Gc(b2-6)Gal(b1-4)GlcNAc", "outline": "as §1"}}, "note": "This is one part of a sample in which the strongest signals are shown more often than they occur.", "data": [{"binder": "Epa23 (Candida glabrata) (protein) MGSSHHHHHHSSGLVPRGSHMIPNPFEGTINNFPSGCSPNHGLYNRGLTMELYNYSYIHPQSIQSYFNTSTLKKMEKGQCWDPSYLDVNYPRTGYKTHNRFAKVNGIDGILDFEFNPTRSCVPSKGQLPQNYNYPLQFTLSNFTMLLYGYFKPKVTAKHTFTIFADDLLFLNFGAGNAFDCCQQQDTIDDFGNYQAYALWGSDTQQNTLTVNLDANIYYPIRMFYNNRDFKGALNMYFTTDESNTKINDFSGYLFNIPDSSEGCPAHISYETECGNVSG", "values": [{"measurement": "glycan array binding signal (z-score)", "setting": "[1]", "result": 13.5}, {"measurement": "glycan array binding signal (z-score)", "setting": "[2]", "result": -0.137}, {"measurement": "glycan array binding signal (z-score)", "setting": "[3]", "result": -0.168}, {"measurement": "glycan array binding signal (z-score)", "setting": "[4]", "result": -0.278}, {"measurement": "glycan array binding signal (z-score)", "setting": "[5]", "result": -0.21}, {"measurement": "glycan array binding signal (z-score)", "setting": "[6]", "result": -0.199}, {"measurement": "glycan array binding signal (z-score)", "setting": "[7]", "result": -0.176}, {"measurement": "glycan array binding signal (z-score)", "setting": "[8]", "result": -0.093}, {"measurement": "glycan array binding signal (z-score)", "setting": "[9]", "result": -0.243}, {"measurement": "glycan array binding signal (z-score)", "setting": "[10]", "result": -0.263}, {"measurement": "glycan array binding signal (z-score)", "setting": "[11]", "result": -0.233}, {"measurement": "glycan array binding signal (z-score)", "setting": "[12]", "result": -0.22}, {"measurement": "glycan array binding signal (z-score)", "setting": "[13]", "result": -0.232}, {"measurement": "glycan array binding signal (z-score)", "setting": "[14]", "result": -0.24}, {"measurement": "glycan array binding signal (z-score)", "setting": "[15]", "result": -0.246}, {"measurement": "glycan array binding signal (z-score)", "setting": "[16]", "result": -0.296}, {"measurement": "glycan array binding signal (z-score)", "setting": "[17]", "result": -0.249}, {"measurement": "glycan array binding signal (z-score)", "setting": "[18]", "result": -0.243}, {"measurement": "glycan array binding signal (z-score)", "setting": "[19]", "result": -0.288}, {"measurement": "glycan array binding signal (z-score)", "setting": "[20]", "result": -0.198}, {"measurement": "glycan array binding signal (z-score)", "setting": "[21]", "result": -0.13}, {"measurement": "glycan array binding signal (z-score)", "setting": "[22]", "result": -0.297}, {"measurement": "glycan array binding signal (z-score)", "setting": "[23]", "result": -0.225}, {"measurement": "glycan array binding signal (z-score)", "setting": "[24]", "result": -0.239}, {"measurement": "glycan array binding signal (z-score)", "setting": "[25]", "result": -0.274}, {"measurement": "glycan array binding signal (z-score)", "setting": "[26]", "result": -0.215}, {"measurement": "glycan array binding signal (z-score)", "setting": "[27]", "result": -0.194}]}]}
